Measured values reported in the supplement of paper PMC7411054.
Counter-ions that a name gives are not always drawn.

What was measured:
Assay in all cases: phenotypically active (imaging signature differs from DMSO and reproducible) at any of 0.3-9 uM (binary (1 = active, 0 = inactive)); higher = active
Settings in all cases: treatment time: 24 h
A549-ACTB-RAB5A = test system: A549-ACTB-RAB5A
In short: (§1)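 Four wells per concentration (0.3, 1, 3 or 9 µM) were treated for 24 h in each of fifteen gene-edited reporter lines from A549, HepG2 and WPMY1 cells, then imaged live. After normalising live-cell features to solvent control wells, deviation was defined as ≥3 of 4 wells lying past the 95th percentile of control Euclidean distances. Reproducibility was defined as a median replicate Pearson correlation above the 95th percentile of non-replicates. Both had to hold for phenotypic activity.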

A549-CANX-COX4 = test system: A549-CANX-COX4
In short: as §1

A549-GM130-SQSTM1 = test system: A549-GM130-SQSTM1
In short: as §1

A549-TP53BP1-CLTA = test system: A549-TP53BP1-CLTA
In short: as §1

A549-TUBA1B-RELA = test system: A549-TUBA1B-RELA
In short: as §1

HepG2-ACTB-RAB5A = test system: HepG2-ACTB-RAB5A
In short: as §1

HepG2-CANX-COX4 = test system: HepG2-CANX-COX4
In short: as §1

HepG2-GM130-SQSTM1 = test system: HepG2-GM130-SQSTM1
In short: as §1

HepG2-TP53BP1-CLTA = test system: HepG2-TP53BP1-CLTA
In short: as §1

HepG2-TUBA1B-RELA = test system: HepG2-TUBA1B-RELA
In short: as §1

WPMY1-ACTB-RAB5A = test system: WPMY1-ACTB-RAB5A
In short: as §1

WPMY1-CANX-COX4 = test system: WPMY1-CANX-COX4
In short: as §1

WPMY1-GM130-SQSTM1 = test system: WPMY1-GM130-SQSTM1
In short: as §1

WPMY1-TP53BP1-CLTA = test system: WPMY1-TP53BP1-CLTA
In short: as §1

WPMY1-TUBA1B-RELA = test system: WPMY1-TUBA1B-RELA
In short: as §1

Measured: phenotypically active

CS(=O)(=O)OCCCCOS(C)(=O)=O [busulfan]
inactive: A549-ACTB-RAB5A 0 | A549-CANX-COX4 0 | A549-GM130-SQSTM1 0 | A549-TP53BP1-CLTA 0 | A549-TUBA1B-RELA 0 | HepG2-ACTB-RAB5A 0 | HepG2-CANX-COX4 0 | HepG2-GM130-SQSTM1 0 | HepG2-TP53BP1-CLTA 0 | HepG2-TUBA1B-RELA 0 | WPMY1-ACTB-RAB5A 0 | WPMY1-CANX-COX4 0 | WPMY1-GM130-SQSTM1 0 | WPMY1-TP53BP1-CLTA 0 | WPMY1-TUBA1B-RELA 0

CCCCCCCCCCCCCCCCCCc1ccc(C(=O)/C=C/C(=O)O)cc1
inactive: A549-ACTB-RAB5A 0 | A549-CANX-COX4 0 | A549-GM130-SQSTM1 0 | A549-TP53BP1-CLTA 0 | A549-TUBA1B-RELA 0 | HepG2-ACTB-RAB5A 0 | HepG2-CANX-COX4 0 | HepG2-GM130-SQSTM1 0 | HepG2-TP53BP1-CLTA 0 | HepG2-TUBA1B-RELA 0 | WPMY1-ACTB-RAB5A 0 | WPMY1-CANX-COX4 0 | WPMY1-GM130-SQSTM1 0 | WPMY1-TP53BP1-CLTA 0 | WPMY1-TUBA1B-RELA 0

C#C[C@]1(OC(C)=O)CC[C@H]2[C@@H]3CCC4=CC(=NO)CC[C@@H]4[C@H]3CC[C@@]21CC [norgestimate]
inactive: A549-ACTB-RAB5A 0 | A549-CANX-COX4 0 | A549-GM130-SQSTM1 0 | A549-TP53BP1-CLTA 0 | A549-TUBA1B-RELA 0 | HepG2-ACTB-RAB5A 0 | HepG2-CANX-COX4 0 | HepG2-GM130-SQSTM1 0 | HepG2-TP53BP1-CLTA 0 | HepG2-TUBA1B-RELA 0 | WPMY1-ACTB-RAB5A 0 | WPMY1-CANX-COX4 0 | WPMY1-GM130-SQSTM1 0 | WPMY1-TP53BP1-CLTA 0 | WPMY1-TUBA1B-RELA 0

c1ccc2c(c1)CCCC2C1=NCCN1 (stereo not given) [tetrahydrozoline]
inactive: A549-ACTB-RAB5A 0 | A549-CANX-COX4 0 | A549-GM130-SQSTM1 0 | A549-TP53BP1-CLTA 0 | A549-TUBA1B-RELA 0 | HepG2-ACTB-RAB5A 0 | HepG2-CANX-COX4 0 | HepG2-GM130-SQSTM1 0 | HepG2-TP53BP1-CLTA 0 | HepG2-TUBA1B-RELA 0 | WPMY1-ACTB-RAB5A 0 | WPMY1-CANX-COX4 0 | WPMY1-GM130-SQSTM1 0 | WPMY1-TP53BP1-CLTA 0 | WPMY1-TUBA1B-RELA 0

CC(C)c1ccc(NC(=O)Cn2cnc3c2c(=O)n(C)c(=O)n3C)cc1
inactive: A549-ACTB-RAB5A 0 | A549-CANX-COX4 0 | A549-GM130-SQSTM1 0 | A549-TP53BP1-CLTA 0 | A549-TUBA1B-RELA 0 | HepG2-ACTB-RAB5A 0 | HepG2-CANX-COX4 0 | HepG2-GM130-SQSTM1 0 | HepG2-TP53BP1-CLTA 0 | HepG2-TUBA1B-RELA 0 | WPMY1-ACTB-RAB5A 0 | WPMY1-CANX-COX4 0 | WPMY1-GM130-SQSTM1 0 | WPMY1-TP53BP1-CLTA 0 | WPMY1-TUBA1B-RELA 0

CN(C)c1nc(N(C)C)nc(N(C)C)n1 [altretamine]
inactive: A549-ACTB-RAB5A 0 | A549-CANX-COX4 0 | A549-GM130-SQSTM1 0 | A549-TP53BP1-CLTA 0 | A549-TUBA1B-RELA 0 | HepG2-ACTB-RAB5A 0 | HepG2-CANX-COX4 0 | HepG2-GM130-SQSTM1 0 | HepG2-TP53BP1-CLTA 0 | HepG2-TUBA1B-RELA 0 | WPMY1-ACTB-RAB5A 0 | WPMY1-CANX-COX4 0 | WPMY1-GM130-SQSTM1 0 | WPMY1-TP53BP1-CLTA 0 | WPMY1-TUBA1B-RELA 0

COC(=O)C(Cc1ccc(OCCn2c(=O)sc3cc(C(=O)c4ccccc4)ccc32)cc1)C(=O)OC
inactive: A549-ACTB-RAB5A 0 | A549-CANX-COX4 0 | A549-GM130-SQSTM1 0 | A549-TP53BP1-CLTA 0 | A549-TUBA1B-RELA 0 | HepG2-ACTB-RAB5A 0 | HepG2-CANX-COX4 0 | HepG2-GM130-SQSTM1 0 | HepG2-TP53BP1-CLTA 0 | HepG2-TUBA1B-RELA 0 | WPMY1-ACTB-RAB5A 0 | WPMY1-CANX-COX4 0 | WPMY1-GM130-SQSTM1 0 | WPMY1-TP53BP1-CLTA 0 | WPMY1-TUBA1B-RELA 0

NCC[C@H](O)C(=O)N[C@H]1C[C@@H](N)[C@H](O[C@H]2O[C@H](CN)[C@@H](O)[C@H](O)[C@H]2O)[C@@H](O)[C@@H]1O[C@H]1O[C@H](CO)[C@@H](O)[C@H](N)[C@H]1O [Amikacin hydrate]
inactive: A549-ACTB-RAB5A 0 | A549-CANX-COX4 0 | A549-GM130-SQSTM1 0 | A549-TP53BP1-CLTA 0 | A549-TUBA1B-RELA 0 | HepG2-ACTB-RAB5A 0 | HepG2-CANX-COX4 0 | HepG2-GM130-SQSTM1 0 | HepG2-TP53BP1-CLTA 0 | HepG2-TUBA1B-RELA 0 | WPMY1-ACTB-RAB5A 0 | WPMY1-CANX-COX4 0 | WPMY1-GM130-SQSTM1 0 | WPMY1-TP53BP1-CLTA 0 | WPMY1-TUBA1B-RELA 0

O=C1CCC[C@@H]2[C@H]3CCC[N+]4([O-])CCC[C@@H](CN12)[C@@H]34 (stereo not given in full) [Oxymatrine]
inactive: A549-ACTB-RAB5A 0 | A549-CANX-COX4 0 | A549-GM130-SQSTM1 0 | A549-TP53BP1-CLTA 0 | A549-TUBA1B-RELA 0 | HepG2-ACTB-RAB5A 0 | HepG2-CANX-COX4 0 | HepG2-GM130-SQSTM1 0 | HepG2-TP53BP1-CLTA 0 | HepG2-TUBA1B-RELA 0 | WPMY1-ACTB-RAB5A 0 | WPMY1-CANX-COX4 0 | WPMY1-GM130-SQSTM1 0 | WPMY1-TP53BP1-CLTA 0 | WPMY1-TUBA1B-RELA 0

CN(C)CCc1c[nH]c2ccc(C[C@H]3COC(=O)N3)cc12 [zolmitriptan]
inactive: A549-ACTB-RAB5A 0 | A549-CANX-COX4 0 | A549-GM130-SQSTM1 0 | A549-TP53BP1-CLTA 0 | A549-TUBA1B-RELA 0 | HepG2-ACTB-RAB5A 0 | HepG2-CANX-COX4 0 | HepG2-GM130-SQSTM1 0 | HepG2-TP53BP1-CLTA 0 | HepG2-TUBA1B-RELA 0 | WPMY1-ACTB-RAB5A 0 | WPMY1-CANX-COX4 0 | WPMY1-GM130-SQSTM1 0 | WPMY1-TP53BP1-CLTA 0 | WPMY1-TUBA1B-RELA 0

CCC[C@H](N[C@@H](C)C(=O)N1[C@H](C(=O)O)C[C@@H]2CCCC[C@@H]21)C(=O)OCC [perindopril]
inactive: A549-ACTB-RAB5A 0 | A549-CANX-COX4 0 | A549-GM130-SQSTM1 0 | A549-TP53BP1-CLTA 0 | A549-TUBA1B-RELA 0 | HepG2-ACTB-RAB5A 0 | HepG2-CANX-COX4 0 | HepG2-GM130-SQSTM1 0 | HepG2-TP53BP1-CLTA 0 | HepG2-TUBA1B-RELA 0 | WPMY1-ACTB-RAB5A 0 | WPMY1-CANX-COX4 0 | WPMY1-GM130-SQSTM1 0 | WPMY1-TP53BP1-CLTA 0 | WPMY1-TUBA1B-RELA 0

COC(=O)[C@H]1[C@H]2C[C@H]3c4[nH]c5ccccc5c4CCN3C[C@@H]2CC[C@@H]1O [Corynanthine hydrochloride]
inactive: A549-ACTB-RAB5A 0 | A549-CANX-COX4 0 | A549-GM130-SQSTM1 0 | A549-TP53BP1-CLTA 0 | A549-TUBA1B-RELA 0 | HepG2-ACTB-RAB5A 0 | HepG2-CANX-COX4 0 | HepG2-GM130-SQSTM1 0 | HepG2-TP53BP1-CLTA 0 | HepG2-TUBA1B-RELA 0 | WPMY1-ACTB-RAB5A 0 | WPMY1-CANX-COX4 0 | WPMY1-GM130-SQSTM1 0 | WPMY1-TP53BP1-CLTA 0 | WPMY1-TUBA1B-RELA 0
